Bioassay records from PubChem BioAssay.
This excerpt belongs to a sample that is enriched for hits.
Pf Dd2 inh: blocks in vitro growth of P. falciparum Dd2. 4.3% of 120,000 active. P. falciparum Dd2 growth, SYBR Green, 72 h. Potency, µM (series often up to 28.9 µM), for the others: top-dose activity, negative = inhibition, actives largely listed as inhibitors; active = well fitted inhibition curve with a large enough effect;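 also: plate controls were DMSO vehicle for no effect and reference drug for full effect; nearly all actives have a fitted effect of over 65% in size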
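Infected erythrocytes (Dd2, 0.3% parasitemia, 2.5% hematocrit final) are added to compound in RPMI-1640/Albumax II medium, grown 72 h at 37C in low oxygen, then lysed with saponin/Triton-X containing SYBR Green and read by fluorescence.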
Numbers without * were called inactive; i = inactive; [ ] = remark or other dose. Potency is read from the fitted curve at half-maximal effect.

SMILES | Pf Dd2 inh
CCC(=O)N1CCc2cc(Br)cc(S(=O)(=O)N3CCN(c4cc(C)ccc4C)CC3)c21 | 5.5%
CN(C)C[C@@H]1CN(Cc2ccccc2)C[C@H]1NC(=O)c1cn(C)cn1 | 3.9%
COc1ccc(F)cc1S(=O)(=O)N1CCCC(Cn2c(C3CC3)nc3cccnc32)C1 (configuration not stated) | i
CCN(CC)C(=O)c1sc2c(c1C)c(=O)n(CCc1ccccc1)c(=O)n2Cc1cccc(Cl)c1 | -17.8%
Cc1cccc(C)c1-n1ncc(C(=O)NCCN2CCN(C)CC2)c1C1CCN(C(=O)OC(C)(C)C)CC1 | -24.2%
CCOc1ncccc1C(=O)N1C[C@H](OCC)[C@@H](O)C1 | 2.4%
O=C1NC2(CCN(Cc3cccc4ccccc34)CC2)Oc2ccccc21 | i
COc1ccc(S(=O)(=O)N2CC[C@H]3NC(=O)N(c4ccc(Oc5ccccc5)cc4)C(=O)[C@H]32)cc1 | -21.2%
COc1cccc(NC(=O)c2ccc3c(c2)NC(C)(COCCN(C)C)CO3)c1 (configuration not stated) | -9.0%[44.1 µM]
CCc1nncn1C1CCN(C(=O)c2cccc(Cl)c2)CC1 | -12.5%
CCCN(CC1CCOC1)S(=O)(=O)c1ccc(C)c(Cl)c1 (configuration not stated) | 2.4%[5.79 µM]
O=C(NCCc1nc2ccccc2n1Cc1ccc(Cl)cc1Cl)c1ccco1 | 11.2µM*
CCCC(=O)N1Cc2ccccc2CC2(CCCN2CCC)C1 (configuration not stated) | 8.91µM*
Cc1cc(C)n(Cc2ccc(C(=O)NCC3Cn4cccc4CN3Cc3ccccc3)o2)n1 (configuration not stated) | 5.01µM*
COc1ccc(-c2noc([C@@H]3CCCN3C(=O)c3cc(Cl)ccc3F)n2)cc1OC | -6.1%
CN(C)c1ccc(NC(=O)CCSc2nc(-c3ccco3)cc(C(F)(F)F)n2)cc1 | 11.2µM*
COCC(=O)Nc1nc2c(s1)C[C@@H]1[C@](C)(CO)[C@H](O)CC[C@@]1(C)[C@@H]2CC(=O)NC(C)C | i
CN(C)Cc1nc(C(=O)N2CCn3nc(CCC(=O)O)cc3C2)cs1 | -13.3%
CC(C)C(NC(=O)C1CCN(C(=O)C2CC2)CC1)c1nccn1C (configuration not stated) | -0.4%
CN(C)C[C@H]1O[C@H](Cc2cc(CN(C)Cc3ccccc3)on2)CC[C@@H]1O | -18.5%[44.1 µM]
N#Cc1ccccc1CN1CCC2(CC1)CC(O)CCO2 (configuration not stated) | 18.8%
COc1cccc(CNC(=O)C2(C)CCCCC(=O)N2)c1OC (configuration not stated) | -17.5%
Cc1ccccc1CNC(=O)C1CCC(=O)N(CCCc2ccccc2)C1 (configuration not stated) | -18.2%
Cc1nc2c(c(-c3ccc(O)cc3)n1)CN(Cc1ccccn1)CC2 | 5.9%[44.1 µM]
CCOc1ccc(CCNC(=O)c2nn(-c3ccc(OC)c(Cl)c3)c(=O)c3c2c2ccccc2n3C)cc1OCC | 2.82µM*
SMILES | Pf Dd2 inh
Cc1nc2c(c(-c3ccc(O)cc3)n1)CN(Cc1ccccc1)CC2 | i
O=C(Nc1cc(F)cc(F)c1)N1CCCC2(C1)Nc1cccnc1NC2=NC1CCCC1 (configuration not stated) | -16.1%[5.79 µM]
COC(=O)N1CCC2(C1)C(=NC1CCCCC1)NC(=O)N2c1cccc(OC)c1 (configuration not stated) | 4.5%
CC(=O)Nc1ccc(C2(C(=O)NCc3cc(F)cc(F)c3)CCCCC2)cc1 | -1.7%
CCC(=O)N1CCc2cc(CNC(=O)Cc3ccc(OC)c(OC)c3)ccc21 | 23.4%
CCOC(=O)c1nc(Nc2ccc(C(=O)OCC(C)C)cc2)c2ccccc2n1 | 11.2µM*
CCOc1ccccc1C(=O)N1CCCC2(C1)NC(=O)N(Cc1ccc(Cl)cc1)C2=O (configuration not stated) | i
Cc1ncccc1C(=O)N1CCCN(Cc2ccncc2)C(c2ccccc2)CC(=O)NCC1 (configuration not stated) | 11.2µM*
COC(=O)[C@@H](Cc1cccnc1)NC(=O)[C@H]1CN(C(=O)Nc2ccccc2)CCN1S(=O)(=O)c1ccccc1 | -14.7%
Cc1onc(-c2cnn(C)c2NCCc2ccccc2)c1C(=O)NCc1ccoc1 | -20.9%[44.1 µM]
CCOc1ccc(CCNC(=O)CCc2c(C)nc3c(c(C)nn3-c3ccccc3)c2C)cc1OCC | 7.94µM*
Cn1cc(C(=O)NCCc2ccc(Cl)cc2)c(=O)c2cc(S(=O)(=O)N3CCCCC3)ccc21 | 64.5%
CNC(=O)Cn1nc(C2CCN(C(=O)c3ccccc3F)CC2)c2c1CCOC2 | i[5.79 µM]
Cc1ccc(NC(=O)C2CCN(c3nnc(C)c4c(C)n(-c5ccccc5)nc34)CC2)c(Cl)c1 | 40.8%
Cc1ccc(C2(C(=O)N3CCC4(CC3)CNC(C(=O)O)C4)CC2)cc1 (configuration not stated) | 12.5%
Cc1cccc(N2CCN(c3nc4ccccc4c(=O)n3-c3ccc(Cl)cc3)CC2)c1C | i
CCNC(=O)c1cccnc1OC1CCN(C(=O)c2cc(F)ccc2F)C1 (configuration not stated) | 32.6%
CC(C)CCN(C)Cc1ccc(-c2ccccc2)cc1 | 8.91µM*
CCCCCCN(CCC(=O)NCCOC)C(=O)c1ccoc1 | i
O=C1[C@@H]2C[C@@H](CN2Cc2ccc3c(c2)OCO3)Oc2ccccc2N1CC1CC1 | 12.6µM*
COc1ccc(C(=O)Nc2cc(C(F)(F)F)ccc2N2CCN(c3ccccc3)CC2)cc1OC | -7.3%
Cc1ccc(C(=O)N2CCC(n3c(C)cnc3-c3ccccc3)CC2)cn1 | -17.1%
Cc1ncsc1CCC(=O)N[C@@H]1CCOC[C@H]1OCC(=O)O | -8.7%
CCOc1ccc(NS(=O)(=O)c2cc(Br)cc3c2N(C(=O)C2CC2)CC3)cc1 | 34.8%
Cc1cccc(N2CCN(C(=O)c3cn(CC(C)C)c(=O)c4c3c3ccccc3n4C)CC2)c1C | 11.2µM*
SMILES | Pf Dd2 inh
C[C@H]1CN(C(=O)CCCc2ccccc2)C[C@@H]1c1nc(-c2ccccc2)no1 | i
COCCN1C(=O)CCC2(C(=O)NCCCN3CCCC3)CCCC=C12 (configuration not stated) | -8.9%
COc1cccc(N2C(=O)NC(=NC3CCCCC3)C23CCN(Cc2ccc(F)cc2)C3)c1 (configuration not stated) | -1.1%
O=S(=O)(c1ccccc1)N1CCC(Cc2nncn2-c2ccccc2)C1 (configuration not stated) | i
CCn1cc(CN2CCCC(CNC(=O)c3cc(OC)cc(OC)c3)C2)c(C)n1 (configuration not stated) | -14.8%
CS(=O)(=O)N1CCC(C2CCN(C(=O)Cc3c[nH]c4ccccc34)C2)CC1 (configuration not stated) | i
COC1CCC(C(=O)N2CC(CNc3ccccc3)C3(C2)CN(c2ccccc2)C3)CC1 (configuration not stated) | -8.6%[44.1 µM]
c1ccc(-c2ccc(CN3CCOC[C@H](Oc4cnccn4)C3)cc2)cc1 | 5.62µM*
CNC(=O)[C@@H](C1CCCCC1)N1CCC[C@H]1C(=O)N1CCOCC1 | -14.7%[44.1 µM]
Cc1noc(C)c1-c1cc2cc(C(C)C)oc2c(NC2CCN(C)CC2)n1 | 10µM*
c1ccc(C(c2ccccc2)N2CCN(Cc3nc(-c4ccccn4)no3)CC2)cc1 | -5.3%
CC1CCC(NC(=O)CN2C(=O)NC3(CCOCC3)C2=O)CC1 (configuration not stated) | 26.0%
O=C([C@@H]1C[C@H](F)CN1C(=O)Nc1ccc(F)cc1)N1CCCCC1 | 1.9%
O=C1N(Cc2ccc(F)cc2)CCCC12CCN(CC1CCCC1)C2 (configuration not stated) | 3.98µM*
O=C1C(O)C2(CCCCC2)N1C1CCNCC1 (configuration not stated) | 10.3%
CC(C)c1nc2c(c(-c3ccc(O)cc3)n1)CN(C(=O)c1cccc(Cl)c1)CC2 | 4.47µM*
COCC1CN(C(C)=O)CC12CCN(C(=O)c1ccc(C)cc1C)CC2 (configuration not stated) | 15.7%
CCC(=O)N(C1CCOCC1)C1CCN(Cc2cccc(Br)c2)CC1 | i
